Molecules are shown by their SMILES. Where “and” joins values, the source holds several entries; their conditions need not be identical. Equal values may be shown once. Results filed as inconclusive are left out. Calls of active or inactive are those of the source. Unless noted, calls come from the whole dose curve; as a rule, active = well fitted curve in the direction sought with a large enough effect in the repeat runs; inconclusive = weak or mixed curves; inactive = no such curve, though single readings can be large; an effect the other way counts as inactive or inconclusive.

The results in this text go back to PubChem BioAssay (Tox21).

The nature of assay [1]: qHTS assay to identify aromatase inhibitors - cell viability counter screen (AID 743084).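 Note: cells stimulated with testosterone during compound exposure; nearly all actives have a fitted effect of over 55% in size.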
Assay [2] deals with Aryl hydrocarbon receptor (Homo sapiens) (UniProt P35869). Description: qHTS assay to identify small molecule that activate the aryl hydrocarbon receptor (AhR) signaling pathway (AID 743085).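 For activation: HG2L7.5c1 human HepG2 liver cells with stably integrated DRE-driven firefly reporter; series mostly up to about 70 µM.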 Note: nearly all actives have a fitted effect of over 15% in size. Note: potency is the fitted concentration of half-maximal effect. In short, it runs like this:
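Stably transfected human liver carcinoma cells (HG2L7.5c1; 20 DRE-firefly luciferase) were incubated 5 h, dosed, and kept 24 h at 37C. Agonism was scored from increased luciferase luminescence.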

Assay [3] is described as follows: qHTS assay to identify small molecule that activate the aryl hydrocarbon receptor (AhR) signaling pathway - cell viability counter screen (AID 743086).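 Note: HepG2 liver cells carrying the AhR DRE luciferase reporter; series mostly up to about 70 µM; nearly all actives have a fitted effect of over 45% in size.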 In short, it runs like this:
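HepG2-AhR-luc (HG2L7.5c1) cells, 4000/well, treated 24 h at 37 C with compound; viability measured as CellTiter-Fluor fluorescence after 30 min in the same wells as the luciferase read.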

For assay [4], the target named is Peroxisome proliferator-activated receptor gamma (Homo sapiens) (UniProt P37231). Description: qHTS assay to identify small molecule agonists of the peroxisome proliferator-activated receptor gamma (PPARg) signaling pathway (AID 743094; active = well fitted activation curve with a large enough effect in the signal ratio in the repeat runs, not every such curve was filed as active; the % refers to the signal ratio). In short, it runs like this:
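HEK293H PPARg-bla cells, 5 h settle at 37C/5% CO2; compound (DMSO) 17 h, 37C; B/G FRET substrate 1 h RT; fluorescence intensity read-out. qHTS format.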

Assay [5] can be described thus: qHTS assay to identify small molecule antagonists of the peroxisome proliferator-activated receptor gamma (PPARg) signaling pathway - cell viability counter screen (AID 743194). Note: nearly all actives have a fitted effect of over 55% in size. The note with it: Potency: co-treated with 50 nM rosiglitazone. In a few lines:
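Cytotoxicity counter screen in PPARg-bla HEK293H cells, same wells as reporter assay. Compounds plus 50 nM rosiglitazone (final) for 17 h at 37 C, then viability read by CellTiter-Glo luminescence.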
(In general: Quantitative high-throughput screening tests each substance at several concentrations.)

Assay [6] is described as follows: qHTS assay for small molecule agonists of the antioxidant response element (ARE) signaling pathway (AID 743202; active = well fitted activation curve with a large enough effect in the signal ratio in the repeat runs, not every such curve was filed as active; the % refers to the signal ratio; note: potency is the fitted concentration of half-maximal effect). In a few lines:
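HepG2 ARE-bla reporter line, 2,000 cells/well; 5 h preincubation 37 C/5% CO2; compound (DMSO) 16 h 37 C; B/G FRET substrate 2 h RT; fluorescence intensity.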

Assay [7] in a line: qHTS assay for small molecule activators of the heat shock response signaling pathway - cell viability counter screen (AID 743209). Note: nearly all actives have a fitted effect of over 50% in size. In a few lines: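 HSE-bla HeLa; 1500 cells/well; overnight 37 C, 5% CO2; compound 5 h 37 C; LiveBLAzer B/G substrate 2.5 h RT; CellTiter-Glo 30 min RT; luminescence.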
Assay [8] can be described thus: qHTS assay for small molecule activators of the heat shock response signaling pathway (AID 743210; active = well fitted activation curve with a large enough effect in the signal ratio in the repeat runs, with a control signal flat, not every such curve was filed as active; the % refers to the signal ratio; note: series mostly up to about 63 µM). In short, it runs like this: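 Beta-lactamase reporter read-out: FRET substrate fluorescence after 2.5 h at RT, following 5 h compound treatment at 37 C of HeLa cells carrying HSE-driven bla reporter; quantitative HTS format.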
The target in assay [9] is Peroxisome proliferator-activated receptor delta (Homo sapiens) (UniProt Q03181). Description: qHTS assay to identify small molecule agonists of the peroxisome proliferator-activated receptor delta (PPARd) signaling pathway (AID 743212; calls by dose curve). In a few lines:
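Read-out: beta-lactamase FRET fluorescence after 2 h room-temperature incubation with LiveBLAzer B/G substrate. Cells were HEK293H carrying a UAS-bla reporter for PPARd, treated at 37 C with DMSO-dissolved compounds.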

The nature of assay [10]: qHTS assay to identify small molecule antagonists of the peroxisome proliferator-activated receptor delta (PPARd) signaling pathway - cell viability counter screen (AID 743213). Note: nearly all actives have a fitted effect of over 50% in size. In a few lines:
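PPARd-bla HEK293H cells were treated with compounds plus agonist L165041 (300 nM final) for 17 h at 37 C. Viability was then read in the same wells by CellTiter-Glo luminescence after 30 min at room temperature.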

The target of assay [11] is Bile acid receptor (Homo sapiens) (UniProt Q96RI1). Description: qHTS assay to identify small molecule antagonists of the farnesoid-X-receptor (FXR) signaling pathway (AID 743217; active = well fitted inhibition curve with a large enough effect in the signal ratio in the repeat runs, not every such curve was filed as active; the % refers to the signal ratio). In a few lines:
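Read-out: beta-lactamase FRET fluorescence (LiveBLAzer B/G substrate, 2 h, room temperature) in GeneBLAzer FXR-UAS-bla HEK 293T cells. Compounds were co-dosed with 50 uM chenodeoxycholic acid (final) and incubated 16 h at 37 °C.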

Assay [12] in a line: qHTS assay to identify small molecule agonists of the farnesoid-X-receptor (FXR) signaling pathway - cell viability counter screen (AID 743218). Note: nearly all actives have a fitted effect of over 45% in size. In short, it runs like this:
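Luminescence from CellTiter-Glo, read after 30 min at RT, reports viability of GeneBLAzer FXR-UAS-bla HEK 293T cells treated 16 h with compounds in the wells used for the beta-lactamase reporter.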

In assay [13] the target is Bile acid receptor (Homo sapiens) (UniProt Q96RI1). Description: qHTS assay to identify small molecule agonists of the farnesoid-X-receptor (FXR) signaling pathway (AID 743220; active = well fitted activation curve with a large enough effect in the signal ratio in the repeat runs, not every such curve was filed as active; the % refers to the signal ratio). In a few lines:
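FXR-UAS-bla HEK 293T cells carrying a UAS-driven beta-lactamase reporter were plated for 5 h at 37C/5% CO2, then exposed to DMSO-dissolved Tox21 10K compounds for 16 h at 37C. A LiveBLAzer B/G FRET substrate was loaded for 2 h at room temperature before fluorescence reading.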

The nature of assay [14]: qHTS assay for small molecule agonists of the antioxidant response element (ARE) signaling pathway - cell viability counter screen (AID 743203; calls by dose curve; note: nearly all actives have a fitted effect of over 55% in size). In short, it runs like this:
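Luminescence read-out (CellTiter-Glo, 30 min at room temperature) measured cell viability in the same wells as the ARE beta-lactamase reporter. HepG2 ARE-bla cells were treated with compounds for 16 hrs at 37C/5% CO2.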

Assay [15] concerns the target Peroxisome proliferator-activated receptor delta (Homo sapiens) (UniProt Q03181). Description: qHTS assay to identify small molecule antagonists of the peroxisome proliferator-activated receptor delta (PPARd) signaling pathway (AID 743215; active = well fitted inhibition curve with a large enough effect in the signal ratio in the repeat runs, not every such curve was filed as active; the % refers to the signal ratio;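 note: cells stimulated with agonist L165041 at 300 nM final during compound exposure; series mostly up to about 62 µM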). In a few lines: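 HEK293H GeneBLAzer PPARd UAS-bla reporter cells; cpd + L165041 300 nM final, 17 h 37 C; LiveBLAzer B/G FRET substrate 2 h RT; fluorescence intensity read-out. Antagonist mode.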

The nature of assay [16]: qHTS assay to identify small molecule antagonists of the farnesoid-X-receptor (FXR) signaling pathway - cell viability counter screen (AID 743221; active = well fitted cell-killing curve with a large enough effect in the repeat runs, not every such curve was filed as active; note: nearly all actives have a fitted effect of over 50% in size). In a few lines: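 Here viability was scored by luminescence after CellTiter-Glo addition to wells already read for beta-lactamase. Prior treatment: compound plus CDCA (50 uM final), 16 h, 37 C, HEK 293T FXR-bla cells.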
Assay [17] is described as follows: qHTS assay to identify small molecule agonists of the peroxisome proliferator-activated receptor delta (PPARd) signaling pathway - cell viability counter screen (AID 743211). Note: nearly all actives have a fitted effect of over 55% in size. In a few lines:
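In the same wells used for beta-lactamase reporter measurement, cytotoxicity is scored by CellTiter-Glo. HEK293H PPARd-bla cells receive compound for 17 h at 37C following a 5 h settling period.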

Assay [18] deals with Vitamin D3 receptor (Homo sapiens) (UniProt P11473). Description: qHTS assay to identify small molecule agonists of the vitamin D receptor (VDR) signaling pathway (AID 743222; calls by dose curve). In short, it runs like this: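 Beta-lactamase reporter readout (LiveBLAzer B/G FRET, 2 h RT) in VDR-bla cells after 16 h compound treatment at 37C, 5% CO2; cells pre-incubated 4 h before pin transfer of DMSO solutions.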

Assay [19] has the same target. Description: qHTS assay to identify small molecule antagonists of the vitamin D receptor (VDR) signaling pathway (AID 743223; active = well fitted inhibition curve with a large enough effect in the signal ratio in the repeat runs, not every such curve was filed as active; the % refers to the signal ratio). In short, it runs like this: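 Inhibition of agonist-driven VDR signalling is scored in VDR-bla cells: 3 nM final 1alpha,25-dihydroxyvitamin D3 plus compound, 16 h at 37C, then beta-lactamase detection by FRET substrate fluorescence after 2 h.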

Sequence of Peroxisome proliferator-activated receptor gamma (Homo sapiens) (P37231 whole entry, looked up): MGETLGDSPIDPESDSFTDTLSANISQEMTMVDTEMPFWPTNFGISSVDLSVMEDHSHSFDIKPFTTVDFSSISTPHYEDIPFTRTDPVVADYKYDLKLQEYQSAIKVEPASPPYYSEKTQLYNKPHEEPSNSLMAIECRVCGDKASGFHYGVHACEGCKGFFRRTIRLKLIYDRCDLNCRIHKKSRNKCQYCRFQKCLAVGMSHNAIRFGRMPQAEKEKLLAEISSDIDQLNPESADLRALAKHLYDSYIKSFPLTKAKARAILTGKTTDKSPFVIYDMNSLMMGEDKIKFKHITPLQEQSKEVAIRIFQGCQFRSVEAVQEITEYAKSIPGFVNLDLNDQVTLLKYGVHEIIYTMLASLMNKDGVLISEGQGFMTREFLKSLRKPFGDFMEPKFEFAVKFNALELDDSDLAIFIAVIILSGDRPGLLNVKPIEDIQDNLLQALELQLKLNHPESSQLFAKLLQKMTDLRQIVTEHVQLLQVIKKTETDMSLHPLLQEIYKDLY
Sequence of Vitamin D3 receptor (Homo sapiens) (P11473 whole entry, looked up): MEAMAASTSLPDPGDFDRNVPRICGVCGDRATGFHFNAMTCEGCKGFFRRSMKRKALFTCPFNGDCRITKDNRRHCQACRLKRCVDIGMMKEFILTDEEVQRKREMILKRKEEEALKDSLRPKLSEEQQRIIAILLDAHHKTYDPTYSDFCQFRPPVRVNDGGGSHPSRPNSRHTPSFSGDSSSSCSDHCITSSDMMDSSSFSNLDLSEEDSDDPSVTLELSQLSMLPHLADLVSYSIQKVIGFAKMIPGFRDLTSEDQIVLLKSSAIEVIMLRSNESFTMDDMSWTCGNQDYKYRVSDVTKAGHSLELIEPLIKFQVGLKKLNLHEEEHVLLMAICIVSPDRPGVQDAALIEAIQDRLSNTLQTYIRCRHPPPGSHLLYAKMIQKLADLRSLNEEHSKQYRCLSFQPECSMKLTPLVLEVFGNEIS
Sequence of Bile acid receptor (Homo sapiens) (Q96RI1 whole entry, looked up): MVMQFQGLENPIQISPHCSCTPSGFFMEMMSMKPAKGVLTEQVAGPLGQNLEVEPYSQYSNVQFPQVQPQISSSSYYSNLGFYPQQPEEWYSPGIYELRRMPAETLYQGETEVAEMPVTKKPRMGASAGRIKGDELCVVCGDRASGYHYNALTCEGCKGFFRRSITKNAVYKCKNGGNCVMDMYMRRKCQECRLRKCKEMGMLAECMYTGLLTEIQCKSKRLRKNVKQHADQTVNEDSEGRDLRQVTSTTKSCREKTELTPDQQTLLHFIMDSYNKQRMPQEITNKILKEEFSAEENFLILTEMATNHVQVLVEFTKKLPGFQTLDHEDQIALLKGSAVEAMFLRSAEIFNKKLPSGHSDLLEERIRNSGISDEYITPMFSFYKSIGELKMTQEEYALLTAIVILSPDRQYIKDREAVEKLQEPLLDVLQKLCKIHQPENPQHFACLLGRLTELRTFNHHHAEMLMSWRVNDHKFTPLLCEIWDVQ
Sequence of Peroxisome proliferator-activated receptor delta (Homo sapiens) (Q03181 whole entry, looked up): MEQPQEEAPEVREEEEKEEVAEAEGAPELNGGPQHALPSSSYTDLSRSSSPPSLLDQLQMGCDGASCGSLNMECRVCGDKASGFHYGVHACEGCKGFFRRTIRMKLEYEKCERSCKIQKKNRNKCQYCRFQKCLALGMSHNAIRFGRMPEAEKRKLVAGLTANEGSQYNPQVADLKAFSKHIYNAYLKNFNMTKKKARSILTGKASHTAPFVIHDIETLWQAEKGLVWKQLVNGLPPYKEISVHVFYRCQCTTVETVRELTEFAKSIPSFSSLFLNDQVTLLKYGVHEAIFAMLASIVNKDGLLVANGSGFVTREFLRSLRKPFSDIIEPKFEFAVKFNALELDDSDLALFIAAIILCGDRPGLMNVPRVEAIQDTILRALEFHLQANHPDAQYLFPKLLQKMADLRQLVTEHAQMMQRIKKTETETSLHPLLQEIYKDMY
Sequence of Aryl hydrocarbon receptor (Homo sapiens) (P35869 whole entry, looked up): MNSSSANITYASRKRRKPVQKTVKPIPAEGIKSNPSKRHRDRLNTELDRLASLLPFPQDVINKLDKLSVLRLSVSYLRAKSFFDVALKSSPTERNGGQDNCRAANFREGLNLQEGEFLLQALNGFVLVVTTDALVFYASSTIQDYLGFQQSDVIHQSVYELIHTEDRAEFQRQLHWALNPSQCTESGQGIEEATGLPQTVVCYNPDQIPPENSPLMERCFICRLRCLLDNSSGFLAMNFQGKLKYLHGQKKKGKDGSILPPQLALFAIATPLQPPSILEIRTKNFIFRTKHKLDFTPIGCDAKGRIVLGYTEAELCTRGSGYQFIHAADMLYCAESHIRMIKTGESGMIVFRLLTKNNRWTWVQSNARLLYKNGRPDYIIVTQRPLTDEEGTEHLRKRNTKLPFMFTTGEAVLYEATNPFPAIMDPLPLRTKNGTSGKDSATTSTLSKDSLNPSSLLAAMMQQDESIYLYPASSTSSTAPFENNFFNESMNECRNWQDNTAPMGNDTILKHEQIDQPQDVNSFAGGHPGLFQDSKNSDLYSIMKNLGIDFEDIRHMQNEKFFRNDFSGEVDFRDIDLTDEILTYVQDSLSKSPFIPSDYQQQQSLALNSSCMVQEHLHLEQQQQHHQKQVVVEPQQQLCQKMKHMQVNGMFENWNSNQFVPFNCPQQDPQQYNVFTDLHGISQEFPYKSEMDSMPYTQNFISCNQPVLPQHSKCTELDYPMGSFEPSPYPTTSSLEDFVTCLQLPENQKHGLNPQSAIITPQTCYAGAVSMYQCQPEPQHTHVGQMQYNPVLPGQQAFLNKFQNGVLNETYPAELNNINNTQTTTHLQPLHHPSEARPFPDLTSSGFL

For the compound `C=CC(C)=O`, the Potency result in assay [1], in assay [2], in [3], in assay [4], in assay [5] and in [6] was “inactive” in each case. Besides, the Potency result in assay [7], in [10], in [11] and in [12] was “inactive” in each case. The compound was called inactive in assay [8], in assay [9] and in [13].

For the compound `CC(=O)[C@H]1CC[C@H]2[C@@H]3CC[C@H]4C[C@](C)(O)CC[C@]4(C)[C@H]3CC[C@]12C`, the Potency entry in assay [1], in assay [2], in assay [3], in assay [4], in assay [5] and in assay [14] was “inactive” in each case. For the same compound, the Potency result in [7], in assay [10], in assay [15] and in assay [16] was “inactive” in each case. Also, the compound was called inactive in assay [8] and in assay [9].

`O=C(O)COc1ccc(Cl)cc1`: the Potency result in assay [1], in assay [2], in assay [3], in assay [4], in assay [5] and in [14] was “inactive” each time. Besides, the Potency entry in [7], in [17], in [10] and in assay [15] was “inactive” throughout. The result in [8], in assay [9] and in [18] was inactive.

For `C[C@H]1CNCCc2ccc(Cl)cc21`, the Potency result in assay [1], in assay [2], in assay [3], in [4], in assay [5] and in [14] was “inactive” throughout. In addition, the Potency result in assay [7], in assay [15], in [11], in [12] and in assay [16] was “inactive” in each case. Moreover, the compound was classed as inactive in assay [8], in assay [9], in [13], in [18] and in assay [19].

On to `CS/C(C)=N/OC(=O)N(C)SN(C)C(=O)O/N=C(\C)SC`, for which the Potency result in assay [1], in assay [2], in assay [3], in [4], in assay [5] and in assay [6] was “inactive” throughout. In addition, the Potency entry in [14], in assay [7], in assay [17], in assay [10], in assay [11] and in assay [12] was “inactive” in each case. For the same compound, in assay [16], the Potency result is “inactive”. For the same compound, the call in assay [9] and in assay [13] was inactive.

Consider `CN(C)c1ccc(N(C)C)cc1`, for which the Potency result in [1], in assay [3], in assay [4], in assay [5], in assay [14] and in [10] was “inactive” in each case. In addition, the Potency entry in [11] and in [16] was “inactive” each time. Moreover, the Potency in assay [2] is 61.3 µM (active). The call in assay [8] and in [13] was inactive.

`Brc1ccc(Oc2ccccc2)cc1`: the Potency entry in assay [1], in assay [2], in assay [3], in [4], in assay [5] and in assay [6] was “inactive” each time. Besides, the Potency entry in [7], in assay [17] and in assay [10] was “inactive” each time. Besides, the compound was classed as inactive in [8], in assay [9], in assay [18] and in assay [19].

`II`: the Potency result in [1], in assay [2], in assay [3], in assay [4], in assay [5] and in assay [6] was “inactive” each time. The Potency result in assay [14], in assay [17], in assay [10], in assay [15], in [12] and in assay [16] was “inactive” throughout. Moreover, the call in assay [8], in [9], in [18] and in [19] was inactive.

In the case of `CCOP(=S)(OCC)Oc1nc(Cl)c(Cl)cc1Cl`, the Potency result in [1], in assay [3], in assay [4], in [5], in assay [14] and in assay [7] was “inactive” throughout. For the same compound, the Potency entry in assay [17], in assay [10], in [15], in assay [11] and in assay [12] was “inactive” each time. Besides, in assay [2], the Potency was 27.4 µM (active) and 10.9 µM (active). Besides, the compound was called inactive in assay [8], in assay [9], in assay [13], in assay [18] and in assay [19].

Take `O=C(NC(=O)c1c(F)cccc1F)Nc1ccc(OC(F)(F)C(F)OC(F)(F)F)c(Cl)c1` (stereo unspecified): the Potency result in assay [1], in [2], in [3], in assay [4], in assay [5] and in assay [17] was “inactive” throughout. Besides, the Potency result in [10], in assay [15], in [12] and in [16] was “inactive” throughout. The result in assay [18] and in [19] was inactive.

As for `CC[C@H]1C[C@H]2[C@@H]3CCC4=CC(=O)CC[C@@H]4[C@H]3CC[C@]2(C)[C@H]1O`, the Potency entry in [1], in assay [2], in assay [3], in assay [4], in [5] and in assay [7] was “inactive” throughout. The Potency result in assay [10], in [12] and in [16] was “inactive” each time. For the same compound, in assay [6], the Potency was 29.8 µM (active). Further, the compound was classed as inactive in assay [8], in assay [9] and in assay [19].
